PHOSPHO1 block: inhibitors of human PHOSPHO1 phosphatase. inhibition, % at 13.3 µM. Q8TCT1. 290,000 tested, 1.1% active. recombinant PHOSPHO1, absorbance phosphatase assay; in the data active = inhibition above about 60%
Target sequence (Q8TCT1 whole entry, looked up): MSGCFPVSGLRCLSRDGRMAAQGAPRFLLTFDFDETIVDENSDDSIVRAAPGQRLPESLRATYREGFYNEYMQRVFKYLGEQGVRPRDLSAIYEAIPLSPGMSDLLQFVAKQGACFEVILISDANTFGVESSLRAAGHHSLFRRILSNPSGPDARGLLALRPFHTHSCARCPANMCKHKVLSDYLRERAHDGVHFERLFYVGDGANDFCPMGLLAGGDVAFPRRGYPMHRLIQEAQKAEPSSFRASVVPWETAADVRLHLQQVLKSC
ABCB6 inh MLPCN: human ABCB6 transporter inhibition; K562-ABCB6 porphyrin accumulation, flow cytometry, 1 h; hits give low values; Q9NP58; fluorescence ratio to DMSO, % at 10 µM; 360,000 tested, 0.19% active;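 active = fluorescence ratio to DMSO below 75%, the collection mean minus 3 SD; inconclusive = too few cells collected in the well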;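 also: signal is porphyrin accumulated inside mitochondria; 100% equals median channel fluorescence of DMSO control wells; lower ratio means ABCB6 inhibition with less porphyrin fluorescence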
PABP FP inh: blocks human PABP binding to poly(A) RNA; P11940; fluorescence polarization; calls only at 35 µM; 290,000 tested, 1% active; AID 2014;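 also: calls also rest on retests at 20 µM and on dose response follow-up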
eIF4H FP inh: inhibitors of RNA binding by human eIF4H; Q15056; eIF4H fluorescence polarization binding assay; inhibition, % at 35 µM; 290,000 tested, 0.94% active; AID 2012;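 also: calls also rest on retests at 20 µM and on dose response follow-up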
PABP1 MLLE inh: inhibitors of microRNA-mediated deadenylation, human PABP1 MLLE binding. GST-MLLE / FITC-PAM2 fluorescence polarization. 360,000 tested, 0.36% active. inhibition, % at 20 µM. P11940; in the data active = inhibition above about 35%, passing the limit was not always enough;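 also: plate controls were DMSO wells with GST-MLLE for no effect and wells lacking GST-MLLE protein for full effect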
AI-2 QS modul: modulators of Vibrio harveyi AI-2 quorum sensing system. Vibrio harveyi JMH597 AI-2 luminescence/OD600 ratio, 9 h; hits give low values; strain lacks LuxN and CqsS sensors; 0 = neutral-control median. activity change, % at 7.5 µM. 300,000 tested, 0.4% active; in the data active = activity change below about -75%, passing the limit was not always enough; inconclusive = no clear call, values can overlap the other calls;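 also: luminescence divided by OD600 gain over 9 h not by final OD600 alone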
* = called active by the depositor; i = inactive; ? = inconclusive; / = no result given; + = active, no number. The list is not random: actives were taken first. Their share in the collection is about 2.6%. Unless noted, no rule for the calls is given here.

SMILES	PHOSPHO1 block	ABCB6 inh MLPCN	PABP FP inh	eIF4H FP inh	PABP1 MLLE inh	AI-2 QS modul
CCCCCCCSc1nnc(-c2ccccc2N)c(=O)[nH]1	-14	99	i	-7	-13	24
O=C(NCCCN1CCOCC1)c1c(-c2ccccc2)oc2c1C(OCCCCCO)CCC2 (centres undefined)	/	104	/	/	/	/
O=[N+]([O-])c1ccccc1/C=N\Nc1nccs1	/	94	i	-5	2	/
CS(=O)(=O)C1=NSC2=NC(=O)/C(=C\c3ccc(-c4ccccc4)o3)C(=N)N21	7	/	i	54*	/	/
CCCCNC(=S)NNC(=O)c1csc2ccccc12	62*	97	i	-5	5	14
CCCCn1c(N)c(C(=S)NC(=O)CC(C)(C)C)c(=O)n(C)c1=O	-4	100	i	-1	48*	2
OC[C@@H]1CN(C2CCCC2)C[C@H](n2cnc3c(NC4CC4)ncnc32)O1	/	99	/	/	5	/
ClCCn1c(CCl)nc2ccc(Cl)cc21	/	104	/	/	0	/
C#CCNC(=O)c1csc([C@@H]2O[C@H](CO)[C@@H](O)[C@H]2O)n1	/	99	/	/	-6	/
O=C(O)c1cccc(-c2ccc(/C=N/Nc3ccc([N+](=O)[O-])cc3)o2)c1	13	158	+	54	-141	0
COc1ccc(NC(=S)NC(NC(=O)c2cccc3ccccc23)C(Cl)(Cl)Cl)c([N+](=O)[O-])c1 (centres undefined)	7	95	i	-8	32	41
COc1ccc(-c2nnc(NC(=O)c3cccs3)s2)c(OC)c1	39	101	i	55*	0	18
COc1cccc(-c2cc3nc(NCc4ccccc4F)n(C)c(=O)c3s2)c1	/	98	/	/	3	/
COc1ccc2c3c(ccc2c1)C(=O)/C(=C/O)CC3	/	122	/	/	43*	/
CCC(CC)c1nnc(NC(=O)CCCN2C(=O)c3ccccc3C2=O)s1	17	89	i	-4	-24	19
CCOC(=O)c1nnn(-c2nonc2N)c1COc1ccccc1	-32	105	+	31	-11	12
OCCN1CCN(c2ncnc3c2ncn3[C@H]2CN(Cc3ccc4c(c3)OCO4)C[C@@H](CO)O2)CC1	/	95	/	/	8	/
Cc1ccc(C)c(-n2c(-c3ccc4c(c3)OCO4)n[nH]c2=S)c1	96*	98	i	3	-2	3
COc1ccccc1OCc1ccc(C(=O)n2nc(C)c(Cl)c2C)o1	27	96	i	11	-3	7
O=C(NNc1nc2c(F)cccc2s1)c1ccccc1	27	96	i	-4	-103	22
NS(=O)(=O)c1ccc(CNC(=O)Cc2cccs2)cc1	14	97	i	58*	-28	47
COc1nccnc1NS(=O)(=O)c1ccc(NC(=S)NC(=O)/C=C/c2ccccc2)cc1	-7	87	i	1	45*	20
COc1ccc(C(C)C)cc1-c1cccc2nncn12	/	98	/	/	-6	/
Cc1ccc(/C=C2\SC(=S)N(CC3CCCO3)C2=O)o1 (centres undefined)	77*	100	i	22	-1	10
COc1ccccc1NS(=O)(=O)c1cccc(C(=O)N/N=C/c2c(C)nn(-c3ccccc3)c2N2CCCC2)c1	-17	74*	i	8	-7	8
SMILES	PHOSPHO1 block	ABCB6 inh MLPCN	PABP FP inh	eIF4H FP inh	PABP1 MLLE inh	AI-2 QS modul
CC1Cc2ccccc2N1C(=O)CN1C(=O)NC(C)(c2ccc3c(c2)OCCO3)C1=O (centres undefined)	6	99	+	0.5*	-42	9
O=C(CC[C@H]1O[C@@H](n2cnc3c(NC(=O)c4ccccc4)ncnc32)[C@H](O)[C@@H]1O)NCC1CCCCC1	/	98	/	/	22	/
O=C(N=Nc1c(O)[nH]c2ccccc12)c1ccc2c(c1)OCO2	32	96	+	8.5*	-2	21
CC(C)C[C@H]1COc2cc(N(C)CCO)ccc2S(=O)(=O)N1	/	96	/	/	/	/
CCOc1ccc(C2CC=C(C(C)=O)CN2S(=O)(=O)c2ccc(C)cc2)cc1 (centres undefined)	/	99	/	/	-4	/
CC1CCN(C(c2ccc(N(C)C)cc2)c2nnnn2Cc2ccccc2)CC1 (centres undefined)	69*	97	i	1	2	20
[O-][n+]1cccc2c(Br)cc(Br)c(O)c21	-33	96	i	20	5	-197*
CC1(OC(=O)c2ccc(Cl)nc2)C(=O)C=C2C=C(C3CC3)OC=C2C1=O (centres undefined)	/	/	/	/	/	42
O=C1C(Cl)=C(Nc2ccc3cn[nH]c3c2)C(=O)c2ccccc21	34	65*	i	2	29	9
CN(C)C(=O)c1ccc(NC(=O)COc2cccc(Oc3ccccc3)c2)cc1	24	90	+	23	-2	4
CCOC(=O)N1CCC2(CC1)C(C#N)=C(N)Oc1n[nH]c(C)c12	2	105	i	-6	-6	15
CC1(C(=O)O)CCCN1C(=O)c1cccc2ccccc12 (centres undefined)	/	100	/	/	-6	/
CCN(CC)CCCN1C(=O)CSC1c1ccc2c(c1)OCO2 (centres undefined)	0	199	i	-2	10	19
COC/C=C/C1=CC2=CC(=O)C(C)(OC(=O)c3cnc4ccccc4n3)C(=O)C2=CN1CC1CC1 (centres undefined)	/	99	/	/	9	40
CC(=O)Nc1cccc(-c2cc(NC(C)=O)c3ncc(-c4cccc(C(F)(F)F)c4)n3c2)c1	/	99	/	/	-3	/
N/C(Cc1ccc(Cl)cc1)=N\OC(=O)c1ccccc1	1	99	i	2	-9	-90*
CCOC(=O)C1=C(C)NC(C)=C(C(=O)OCC)C1c1ccc(O)cc1	-44	98	+	7.4*	-4	39
Cc1ccc(N/C=C2/Sc3ccccc3NC2=O)cc1	34	97	+	?	-36	7
O=P(OCC1CC1)(c1ccccc1)c1ccccc1	-17	99	+	-2	3	27
Cc1ccc(C(=O)N2CCN(S(=O)(=O)c3ccccc3[N+](=O)[O-])C2)cc1	-10	87	i	-6	-3	9
COCCN1C[C@@H](CO)O[C@@H](n2cnc3c(NCCCO)ncnc32)C1	/	96	/	/	1	/
O=C(NC(=S)Nc1cccc2cccnc12)c1cccs1	-6	116	i	4	48*	11
Cn1nc(CC(=O)Nc2ccc(N3CCN(C(=O)OC(C)(C)C)CC3)cc2)c2ccccc2c1=O	-7	30*	i	-3	5	115
Nc1ccc(/C=C/C(=O)c2cccs2)cc1	-11	131	i	65*	-113	5
CCC(C(=O)N1CCN(Cc2ccc3c(c2)OCO3)CC1)n1c(=O)[nH]c2ccccc2c1=O (centres undefined)	70*	105	i	-2	0	1
O=C(Nc1ccc(S(=O)(=O)Nc2nccs2)cc1)c1nn(-c2ccc(F)cc2)ccc1=O	51	100	+	80*	6	12
O=C1COc2ccc(C(=O)COC(=O)Cc3c(F)cccc3Cl)cc2N1	/	96	/	/	-5	/
